# According to PubChem BioAssay (NCI):
# About 83,000 compounds went through this panel and 20% of them were active in at least one assay; those are over-represented in the sample as a whole.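 Plates (96-well) were seeded with cells, treated with compound at one concentration, and incubated for 48 hours before percent growth was determined.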 A number with no mark means an inactive call. The source made the active and inactive calls. The calls were made as follows: active = growth percent below 10; inactive = the rest.
# How the values were obtained:
# Test in all cases: NCI-60 one-dose screen, 48 h (100 = growth as untreated, 0 = no growth, -100 = all killed)
# Details in all cases: 10 µM unless noted
# SK-MEL-2 melanoma = tested on: SK-MEL-2 melanoma
# EKVX NSCLC = tested on: EKVX NSCLC
# SN12C renal = tested on: SN12C renal
# UO-31 renal = tested on: UO-31 renal
# TK-10 renal = tested on: TK-10 renal
# ACHN renal = tested on: ACHN renal
# CAKI-1 renal = tested on: CAKI-1 renal
# A498 renal = tested on: A498 renal
# CCRF-CEM leukemia = tested on: CCRF-CEM leukemia
# MOLT-4 leukemia = tested on: MOLT-4 leukemia
SMILES,growth (SK-MEL-2 melanoma),growth (EKVX NSCLC),growth (SN12C renal),growth (UO-31 renal),growth (TK-10 renal),growth (ACHN renal),growth (CAKI-1 renal),growth (A498 renal),growth (CCRF-CEM leukemia),growth (MOLT-4 leukemia)
COc1cc(/C=C/C(=O)c2cc(OC)c(OC)c(OC)c2)ccc1Oc1nc2c(c(=O)n(C)c(=O)n2C)n1C,76.3%,1.98% (active),11.6%,-92.1% (active),-8.16% (active),-21.9% (active),-47.2% (active),29.4%,5.81% (active),2.13% (active)
Nc1[nH]nc2nc(-c3ccccc3)n3c4ccccc4nc3c12,98.8%,78%,104%,83.2%,110%,89%,83.1%,89.2%,102%,97.9%
COC(=O)[C@@]1(C)CC[C@]2(C)CC[C@]3(C)C4=CC=C5C(=CC(=O)C(O)=C5C)[C@]4(C)[C@@H](O)C[C@@]3(C)[C@@H]2C1,43.5%,51%,9.92% (active),-56.6% (active),18.4%,-49.9% (active),9.58% (active),101%,-2.39% (active),-20% (active)
C=C1C(=O)O[C@H]2[C@H]1CC/C(COC(=O)C(=O)c1c[nH]c3ccc(Cl)cc13)=C\CC[C@@]1(C)O[C@@H]21,-58.9% (active),-73.6% (active),-86.8% (active),-94.4% (active),-96.4% (active),-84.3% (active),-87.5% (active),-87.4% (active),-41.3% (active),-12.4% (active)
COC(=O)c1nc(-c2ccccc2)oc1S(=O)(=O)N1CCCC(C)C1 (stereo not given),96.7%,100%,84.4%,65.7%,50.6%,66.7%,92.6%,92.9%,1.21% (active),6.09% (active)
C#CCOc1ccc2nc(CCl)c(Cl)c(Nc3cccc(C(F)(F)F)c3)c2c1,84.4%,91.1%,68.6%,51.8%,89.8%,52.1%,77%,104%,20.9%,29.5%
COCCn1cc(-c2nc(-c3c[nH]c4ncccc34)cs2)c2ccccc21,77.5%,16.4%,77.8%,41%,36.2%,67.6%,62.7%,44.7%,56.6%,48.7%
C=C(C)[C@@H]1CC[C@]2(C(=O)N3CCNCC3)CC[C@]3(C)[C@H](CC[C@@H]4[C@@](C)(CCC(=O)N5CCNCC5)[C@H](C(=C)C)CC[C@]43C)[C@@H]12,102%,102%,91.4%,64.3%,93.6%,93.9%,92.7%,76.2%,3.76% (active),24.7%
CCOC(=O)/C(=C(/C)NCC(C)C)c1cc(O)c(O)c2c(C)cc(=O)[nH]c12,69.1%,89.3%,42.9%,59.3%,77.7%,47.8%,51.4%,79.2%,11.2%,10.5%
COc1ccc(-c2nc3ccc(C)cc3c3c2c(=O)n(C)c(=O)n3C)cc1OC,123%,102%,98%,106%,106%,97.7%,88.4%,94%,92.3%,101%
O=S(Nc1ccccc1)c1ccc(Cl)cc1 (stereo not given),95.2%,102%,102%,85.7%,103%,94.5%,95.5%,95.8%,95.7%,85.7%
CCOC(=O)C/C(=N\Nc1cc(=O)[nH]c2ccc(OC)cc12)C(=O)OCC,117%,100%,99.5%,78.1%,114%,98.8%,91.9%,106%,-47.5% (active),26.1%
COc1cc(/C=C/C(=O)N2CCN(C(=O)c3cc(OC)c(OC)c(OC)c3)CC2)ccc1OCCCOc1cc2c(cc1OC)C(=O)N1CCC[C@H]1C=N2,-42.4% (active),8% (active),13.9%,-12.8% (active),6.61% (active),0.236% (active),3.12% (active),-55.8% (active),-1.17% (active),7.57% (active)
COc1ccccc1S(=O)(=O)Nc1ccc2c3c(cc(CCC(=O)NCCCCNc4cccc5c4C(=O)N(C4CCC(=O)NC4=O)C5=O)cc13)C(=O)N2C (stereo not given),11%,71%,7.95% (active),55.2%,58%,92.4%,37.5%,15.6%,-0.604% (active),0.837% (active)
N#Cc1c(-c2ccccc2)nc2c(c(-c3ccc(Cl)cc3)nn2-c2ccccc2)c1-c1ccc([N+](=O)[O-])cc1,104%,103%,105%,81.2%,121%,97.5%,79%,99.7%,90.6%,97.1%
CCn1cc(Cc2cc(C(=O)Nc3cc4cc(OC)c(OC)cc4c(C)n3)ccc2Cl)cn1,42%,47.2%,50.2%,35%,73.7%,15.7%,47.8%,44.4%,22.4%,42.6%
CN(C)Cc1ccc(NC(=O)c2cncc(C#Cc3cnc(N)c4ncccc34)c2)cc1C(F)(F)F,40.5%,89.4%,69.9%,-82% (active),110%,-81.8% (active),83%,60.6%,-6.13% (active),43.5%
Cc1ccc(S(=O)(=O)N2CCCN(c3nc(-c4ccccc4)nc4nc(-c5ccccc5)oc34)CC2)cc1,103%,112%,97.6%,76.8%,103%,103%,93.2%,106%,106%,95%
N#CSc1c[nH]c2ccc(/C=C/C(=O)/C=C(O)/C=C/c3ccc4[nH]cc(SC#N)c4c3)cc12,34.2%,28.8%,18.4%,-40.1% (active),8.11% (active),0.691% (active),11.9%,90.5%,2.04% (active),-28.2% (active)
O=S(=O)(Nc1cc(Sc2nc3ccccc3s2)c(O)c2ccccc12)c1ccc2ccccc2c1,95.8%,101%,90.6%,70.2%,123%,97.6%,101%,96.9%,67.7%,59.1%
Nc1cc(Br)cc2c1[nH]c(=O)c1ccccc12,112%,82%,88.6%,81.4%,104%,102%,82.5%,92.5%,93.2%,80.5%
COc1ccc2c(c1)CC[C@@H]1[C@@H]2CC[C@]2(C)c3c(cc(C#N)c4c3sc3ccccc34)C[C@@H]12,109%,103%,104%,85%,107%,105%,103%,109%,82.3%,92.1%
CN1CC(c2ccc(Br)cc2)C(C(=O)c2ccc(Br)cc2)C12C(=O)Nc1ccccc12 (stereo not given),82.9%,70.1%,70%,48.3%,92.1%,79.6%,46.9%,88.9%,80.2%,64.3%
Cc1ccc(-c2csc(NC(=O)CSc3nc(N)cc(N)n3)n2)cc1,51.6%,46.4%,82.9%,64.1%,78.9%,65.8%,79%,66.3%,50%,44.4%
Clc1ccc(Nc2ncc(Cc3cccc(Cl)c3Cl)s2)cc1,101%,97.9%,90.8%,72.5%,98.3%,97.5%,87.7%,93.7%,94%,86.7%
CC(C)n1c2ccc(Br)cc2c2c3c(c4c5ccccc5ccc4c21)C(=O)NC3=O,111%,86.1%,85.9%,59.2%,91.8%,68.4%,82.5%,71.8%,90.1%,75.1%
CNC(=O)c1cc(Oc2ccc3c(c2)sc2nc(-c4ccc(Cl)c(C(F)(F)F)c4)cn23)ccn1,59.4%,46.7%,64.4%,58.8%,48.3%,62.9%,74.1%,50.6%,47.4%,41.6%
